Measurements as given in the supplement of paper PMC10681739.

molecular target: T1, ETS1 (UniProt P14921); assay: ETS1 binding intensity (PBM fluorescence) in presence of RUNX1, normalised to ETS1-only experiment (arbitrary fluorescence units); higher = stronger binding; conditions: ETS1 concentration 1 nM; RUNX1 concentration 25 nM
T1 sequence: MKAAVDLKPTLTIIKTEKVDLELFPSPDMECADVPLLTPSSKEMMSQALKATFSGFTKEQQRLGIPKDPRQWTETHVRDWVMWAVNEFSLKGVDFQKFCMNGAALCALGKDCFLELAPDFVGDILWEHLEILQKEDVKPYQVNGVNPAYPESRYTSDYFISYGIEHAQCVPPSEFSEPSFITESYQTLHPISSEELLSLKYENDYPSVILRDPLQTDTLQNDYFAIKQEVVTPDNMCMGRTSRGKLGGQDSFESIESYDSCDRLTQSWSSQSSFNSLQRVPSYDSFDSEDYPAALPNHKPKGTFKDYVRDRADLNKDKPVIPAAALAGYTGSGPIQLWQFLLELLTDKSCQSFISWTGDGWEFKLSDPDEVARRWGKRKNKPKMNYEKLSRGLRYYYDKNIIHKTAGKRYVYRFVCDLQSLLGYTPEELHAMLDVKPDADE
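Throughout, for RUNX1 binding intensity (PBM fluorescence) in presence of ETS1, normalised to RUNX1-only experiment: Full-length recombinant human ETS1 or RUNX1 bound to double-stranded 36-bp genomic probes on microarrays, detected by protein-specific primary antibody and Alexa488 secondary, spot fluorescence as median of four replicate spots.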

Sequence | ETS1 binding intensity
CAGTCAAGAGGAAATTATAAACCACTGCCTCTTTGA | 744
GACATCCAGGAAGTGGTGAGAAACCACGTGTGTGTT | 4150
AGCAGGAAGTATGTTGAAAGTCATAACCACAGCAAA | 3050
GGAGGAAGTGACACCCACCCACTGCCCCCGCAAGGT | 987
AAATACCAGCCCACTTCCTGTGGCTTTGATCTGCAG | 3340
AATCCCGGAAACGCGGATTCAGCGGAGCGCGGTGAC | 1500
GCCGCTGGGTAGGCGGAAGTAGCCGCAGGCATGGCA | 7400
TCAGGGGAGCGAGCAGGAAGTGGTAAGATTTGATAG | 7210
TCCCTTACCTTCCTGCTGCCACCAAACCACCAAACC | 1040
CCCACCCTCGCCGGAAGCCGAGCGGTTTCTACATCA | 3600
TTCAACAAGGTTTTCCTGTGGTTACCCCATGCTTTG | 451
GGTTCGCGGCTTCCGGGACATTTGTACCGCAGGGGG | 2330
GCCATTAAAGCAGCTTCCTGTGGGCGCGGCGCAGGA | 867
GACATATCCTGCATTCTCAGAAAAACCACAGGCTAG | 1050
TGCAGCCTATTTCCTCTAACCCGCAGATCCACTATG | 728
GACAGGAAGTGACCTCAATTTCCCCGGCCACAGAAA | 4280
AACCCGGAAGTGGACACGGAGCTCGGCTGCGGCTCC | 2240
CCCCTCCCTGCTTCCTGTGTGGTGAGGGGTGATCAG | 2040
CAGGCAGGATGTTGACTCAGCTGCCAAGTGGTTTTG | 1760
TGGCGCTTCCTGTCGCTACCGCTGCGGCCCAGGGCC | 763

Sequence | ETS1 binding intensity
GTGCCTCACCGCTTCCGGCGCTGCGGGATGACGTCA | 4720
GGTTTCCGGGTGAAAAAAAAAAAAAAAACCACGCCA | 529
CTCATCAGTCATCCGGCTGGACCGCAGGAGCTCTCC | 500
TTCAGAAAAAAAGGAAGTGGTAAATTCTTGCTGATT | 3620
GGGGGCGGAAGTTTCGGTGCATTGTGGGTTCTCCTG | 1980
GCTCCCTGGACAGGATGTGGTGCCGAGTAAACAGCT | 5380
AACCTAGAAAAGGAAGCTGCGGTTTTTCAGGGTATG | 6430
CGAAGCCAGGAAATAAGGATAAACCACAGAAAGAAA | 3180
CAGCACGCAGGAAGCACATGTGGTGGGGCTCTTCCA | 759
ACAGGAAGAGATATTATATCTCCCTGCGGTTGGTTT | 2430
CGACCGGAACCACTCTGAGGCGCTGCCGCAGACACC | 583
GACGGGAGCACCGGAAGCGGTCTTTCCCCGAGCGGA | 12500
TCCTTAATGGTTCCGGCGGCAGGGACCGCAGCGACG | 526
TCCAGTGCCGCCGCCGGAAAACCGCAGCGGCGGCGG | 4530
TTCTGCTACATCCTGCCCACTCCCTGTGGCTTCCAC | 1060
ATGGGTACAGGATTTCCTTTTGTGGTGATGAAAATG | 1030
AGCTCTGCCAGGAAGTGAGAACCACAGGCCTCCCCT | 3140
AGCTGAAGGGCAGGATGTGGTTTCAGCATTCGGTGA | 16400
CGGTGGCTTCCGGCCCATGGCGGTGGTTGGTGACTC | 953
CCCCTCGCCCTTCCGCATTGCGGGTTACTTCGGTTG | 591

molecular target: RUNX1 (UniProt Q01196); assay: RUNX1 binding intensity (PBM fluorescence) in presence of ETS1, normalised to RUNX1-only experiment (arbitrary fluorescence units); higher = stronger binding; conditions: RUNX1 concentration 2 nM; ETS1 concentration 25 nM
Protocol: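 Cooperative gcPBM on 36-bp genomic probes with neighbouring ETS1 and RUNX1 sites. Recombinant human RUNX1 (2 nM) was incubated alone or with ETS1 (25 nM) and detected with anti-RUNX1 antibody plus Alexa488 secondary. Values are medians over 4 replicate spots; the RUNX1+ETS1 data were normalised to the RUNX1-only data. The probes sit in constant array flanks that are not printed.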

RUNX1, sequence (Q01196 whole entry): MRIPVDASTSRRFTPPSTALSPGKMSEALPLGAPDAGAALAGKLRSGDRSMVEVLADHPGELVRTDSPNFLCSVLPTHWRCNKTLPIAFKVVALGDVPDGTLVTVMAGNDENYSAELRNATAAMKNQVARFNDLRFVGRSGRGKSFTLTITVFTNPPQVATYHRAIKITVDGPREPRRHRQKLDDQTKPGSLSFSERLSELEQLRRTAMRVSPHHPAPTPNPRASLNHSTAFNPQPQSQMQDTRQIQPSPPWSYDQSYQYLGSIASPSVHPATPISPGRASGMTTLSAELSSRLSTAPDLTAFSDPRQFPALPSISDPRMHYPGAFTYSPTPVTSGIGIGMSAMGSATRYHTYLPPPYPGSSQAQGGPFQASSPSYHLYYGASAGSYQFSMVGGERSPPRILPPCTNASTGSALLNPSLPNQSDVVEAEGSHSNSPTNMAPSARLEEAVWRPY

Sequence | RUNX1 binding intensity
CAGTCAAGAGGAAATTATAAACCACTGCCTCTTTGA | 909
GACATCCAGGAAGTGGTGAGAAACCACGTGTGTGTT | 3070
AGCAGGAAGTATGTTGAAAGTCATAACCACAGCAAA | 1020
GGAGGAAGTGACACCCACCCACTGCCCCCGCAAGGT | 963
AAATACCAGCCCACTTCCTGTGGCTTTGATCTGCAG | 5090
AATCCCGGAAACGCGGATTCAGCGGAGCGCGGTGAC | 1260
GCCGCTGGGTAGGCGGAAGTAGCCGCAGGCATGGCA | 1000
TCAGGGGAGCGAGCAGGAAGTGGTAAGATTTGATAG | 1230
TCCCTTACCTTCCTGCTGCCACCAAACCACCAAACC | 3260
CCCACCCTCGCCGGAAGCCGAGCGGTTTCTACATCA | 1540
TTCAACAAGGTTTTCCTGTGGTTACCCCATGCTTTG | 1680
GGTTCGCGGCTTCCGGGACATTTGTACCGCAGGGGG | 1510
GCCATTAAAGCAGCTTCCTGTGGGCGCGGCGCAGGA | 1010
GACATATCCTGCATTCTCAGAAAAACCACAGGCTAG | 2000
TGCAGCCTATTTCCTCTAACCCGCAGATCCACTATG | 2250
GACAGGAAGTGACCTCAATTTCCCCGGCCACAGAAA | 1770
AACCCGGAAGTGGACACGGAGCTCGGCTGCGGCTCC | 1530
CCCCTCCCTGCTTCCTGTGTGGTGAGGGGTGATCAG | 1870
CAGGCAGGATGTTGACTCAGCTGCCAAGTGGTTTTG | 1020
TGGCGCTTCCTGTCGCTACCGCTGCGGCCCAGGGCC | 1860

Sequence | RUNX1 binding intensity
GTGCCTCACCGCTTCCGGCGCTGCGGGATGACGTCA | 7320
GGTTTCCGGGTGAAAAAAAAAAAAAAAACCACGCCA | 1740
CTCATCAGTCATCCGGCTGGACCGCAGGAGCTCTCC | 1570
TTCAGAAAAAAAGGAAGTGGTAAATTCTTGCTGATT | 1500
GGGGGCGGAAGTTTCGGTGCATTGTGGGTTCTCCTG | 1140
GCTCCCTGGACAGGATGTGGTGCCGAGTAAACAGCT | 1410
AACCTAGAAAAGGAAGCTGCGGTTTTTCAGGGTATG | 12300
CGAAGCCAGGAAATAAGGATAAACCACAGAAAGAAA | 2010
CAGCACGCAGGAAGCACATGTGGTGGGGCTCTTCCA | 1030
ACAGGAAGAGATATTATATCTCCCTGCGGTTGGTTT | 779
CGACCGGAACCACTCTGAGGCGCTGCCGCAGACACC | 1010
GACGGGAGCACCGGAAGCGGTCTTTCCCCGAGCGGA | 2370
TCCTTAATGGTTCCGGCGGCAGGGACCGCAGCGACG | 914
TCCAGTGCCGCCGCCGGAAAACCGCAGCGGCGGCGG | 10200
TTCTGCTACATCCTGCCCACTCCCTGTGGCTTCCAC | 3270
ATGGGTACAGGATTTCCTTTTGTGGTGATGAAAATG | 1200
AGCTCTGCCAGGAAGTGAGAACCACAGGCCTCCCCT | 1350
AGCTGAAGGGCAGGATGTGGTTTCAGCATTCGGTGA | 5290
CGGTGGCTTCCGGCCCATGGCGGTGGTTGGTGACTC | 1840
CCCCTCGCCCTTCCGCATTGCGGGTTACTTCGGTTG | 3510
